TDP1 block: qHTS Assay for Inhibitors of Tyrosyl-DNA Phosphodiesterase (TDP1); actives 0.28% (n = 350,000); Tyrosyl-DNA phosphodiesterase 1 (Homo sapiens), Q9NUW8; recombinant TDP1, AlphaScreen DNA substrate cleavage; AID 485290, 2010; Potency, µM (titrated, usually from 130 µM), for the others: top-dose activity change, negative = inhibition, hits mostly inhibitors; also: potency is read from the fitted curve at half-maximal effect; % is scaled to controls: 0 for no effect and ±100 for the full control effect; nearly all actives have a fitted effect of over 40% in size
Target sequence (Q9NUW8 whole entry, looked up): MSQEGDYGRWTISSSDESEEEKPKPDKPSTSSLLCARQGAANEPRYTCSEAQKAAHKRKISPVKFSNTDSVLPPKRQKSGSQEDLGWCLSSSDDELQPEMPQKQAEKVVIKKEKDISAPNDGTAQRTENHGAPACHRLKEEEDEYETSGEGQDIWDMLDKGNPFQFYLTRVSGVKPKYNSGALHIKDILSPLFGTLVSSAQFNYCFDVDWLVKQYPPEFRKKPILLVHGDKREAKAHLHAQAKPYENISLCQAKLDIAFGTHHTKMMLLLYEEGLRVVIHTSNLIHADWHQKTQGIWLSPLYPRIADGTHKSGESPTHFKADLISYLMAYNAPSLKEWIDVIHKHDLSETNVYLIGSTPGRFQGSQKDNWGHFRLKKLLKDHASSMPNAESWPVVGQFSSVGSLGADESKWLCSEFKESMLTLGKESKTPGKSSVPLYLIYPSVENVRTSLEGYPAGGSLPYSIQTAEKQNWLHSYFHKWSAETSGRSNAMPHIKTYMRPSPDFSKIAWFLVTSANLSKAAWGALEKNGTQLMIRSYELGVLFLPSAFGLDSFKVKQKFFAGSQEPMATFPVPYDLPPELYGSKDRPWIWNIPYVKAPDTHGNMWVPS
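Tdp1 1 nM final; 15 min RT w/ cpd; substrate 15 nM, 5 min; beads 10 ug/ml, 10 min; AlphaScreen read. Neg ctrl: no enzyme.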
DT40 TDP1 no CPT: qHTS for Inhibitors of human tyrosyl-DNA phosphodiesterase 1 (TDP1): qHTS in cells in absence of CPT; DT40 Tdp1-/- hTDP1 cells, no CPT, ATP luminescence, 48 h; actives 15% (n = 420,000); Potency, µM (titrated, usually from 46.2 µM), for the others: top-dose activity change, negative = growth inhibition, hits mostly inhibitors; also: potency is read from the fitted curve at half-maximal effect; % is scaled to controls: 0 for no effect and ±100 for the full control effect; nearly all actives have a fitted effect of over 55% in size
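Cells were dispensed at 400 per well, compounds added by pin tool, plates incubated ≥48 hr at 37 °C, then CellTiter-Glo added for 30 min at room temperature before luminescence reading. Line: DT40 Tdp1-/- complemented with hTDP1; camptothecin omitted.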
IL-1B inflam inh: qHTS for Inhibitors of Inflammasome Signaling: IL-1-beta AlphaLISA Primary Screen; THP-1 LPS/ATP IL-1B secretion, AlphaLISA, 16 h; stronger effect = lower value; activity change, % at 57.5 µM; actives 4.7% (n = 360,000); in the data active = activity change below about -50%; inconclusive = mostly about -30% to -49%; also: % is scaled to controls: 0 for no effect and ±100 for the full control effect
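Secreted IL-1B measured by AlphaLISA bead assay after 16 h compound exposure of THP-1 cells; compounds (final up to 57.5 uM) added 1 h before LPS (250 ng/mL) and ATP (1.25 mM) stimulation; lower signal means less secretion.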
TGFb SMAD3 inh: qHTS for Inhibitors of TGF-b; HepG2 CAGA-GFP TGF-b/SMAD3 reporter, GFP fluorescence, 18 h; TGF-beta stimulated, 500 pg/mL final; Potency, µM (highest dose often 46.1 µM), for the others: at the highest dose activity, negative = inhibition, usual class: inhibitors; actives 1.2% (n = 410,000); AID 588855, 2011; also: potency is read from the fitted curve at half-maximal effect; % is scaled to controls: 0 for no effect and ±100 for the full control effect; nearly all actives have a fitted effect of over 65% in size
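HEPG2 CAGA-GFP reporter cells (1000/well, DMEM with 1% FBS) received compounds, then recombinant TGF-beta at 500 pg/mL final for 18 hours at 37 degrees C. Per-cell GFP summed per well was normalised to unstimulated and stimulated DMSO controls before curve fitting.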
TDP1 cell CPT: qHTS for Inhibitors of human tyrosyl-DNA phosphodiesterase 1 (TDP1): qHTS in cells in presence of CPT. chicken DT40 Tdp1-/-;hTDP1 cells + 20 nM CPT, ATP luminescence, 48 h. Potency, µM (highest dose often 46.2 µM), for the others: at the top dose activity change, negative = growth inhibition, most hits filed as inhibitors. actives 12% (n = 420,000). AID 686979, 2013; also: potency is read from the fitted curve at half-maximal effect; % is scaled to controls: 0 for no effect and ±100 for the full control effect; nearly all actives have a fitted effect of over 55% in size
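Cell growth measured by CellTiter-Glo luminescence after a minimum 48 h, 37 C compound exposure with 20 nM CPT in Tdp1-knockout DT40 cells stably expressing hTDP1, seeded 400/well; qHTS titration format.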
HepG2 tox: qHTS for Inhibitors of TGF-b: Cytotox Counterscreen. HepG2 CAGA-GFP viability, ATP luminescence, 18 h. Potency, µM (doses to about 46.1 µM), without a hit: at the top dose activity change, negative = cytotoxicity, hits mostly cytotoxic. actives 0.76% (n = 410,000). AID 588856, 2011; also: potency is read from the fitted curve at half-maximal effect
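HepG2 CAGA-GFP cells (1000/well, DMEM with 1% FBS) received compound, then TGF-beta at 500 pg/mL final, and were incubated 18 hours at 37 degrees C. Viability was read by CellTiter-Glo luminescence. Media-only wells were set as complete cell-killing and DMSO as no toxicity.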
* marks the source's active call; other numbers are inactive results; ? = inconclusive; nt = no result given; ! = repeats disagree; [ ] = remark or other dose. Only some compounds are listed: those with a hit (about 18% of all), similar ones and a draw of the others. Unless noted, calls follow the shape of the dose curve; as a rule, active = well fitted curve in the direction sought with a large enough effect; inconclusive = small, poorly fitted or top-dose-only effect, or another doubt; inactive = no such curve, though single readings can be large; an effect the other way counts as inactive or inconclusive.

SMILES	TDP1 block	DT40 TDP1 no CPT	IL-1B inflam inh	TGFb SMAD3 inh	TDP1 cell CPT	HepG2 tox
[O-]/[N+](=N\O)c1ccccc1	22.2%	nt	nt	nt	nt	nt
COc1cccc(C(=O)CCN[C@@H](C)[C@H](O)c2ccccc2)c1	nt	23.7µM*	nt	nt	13.3µM*	nt
CCOc1ccc(S(=O)(=O)N(CC(=O)NCCc2ccc(OC)c(OC)c2)c2ccccc2)cc1	nt	?	nt	?	?	-12.4%
CCCNC(=O)N1[C@H]2CC[C@@H]1C(C(=O)OC)=C(c1ccc(-c3ccccc3)c(F)c1)C2	1.9%	7.31µM*	?	?	9.2µM*	-11.7%
CCCCn1c(C)c(C(=O)OCC)c2c(CN3CCOCC3)c(O)ccc21	2.3%	-16.9%	-60.4*	0.6%	-21.1%	-27.3%
C/C=C/C=O	6.5%	nt	nt	nt	nt	nt
COP(=S)(OC)Oc1cc(Cl)c(Cl)cc1Cl	nt	-2.6%	nt	nt	-4.9%	nt
CC(N)CCCC(C)(C)O (stereo unspecified)	7.9%[56.1 µM]	-6.4%	nt	nt	0.0%	nt
COc1ccc(-c2ccc3c(c2)CN(CC(C)C)Cc2cnnn2-3)cc1	nt	?	?	?	16.4µM*	-25.8%
CC(=O)OC1C(O)C2=C3C4(C)C1C(C)(C)C(=O)CC4C3(O)C(OC(C)=O)C1(CC1C)C2=O (stereo unspecified)	nt	7.31µM*	-121.1*	nt	5.8µM*	nt
CCOc1ccc(CN2C(=O)c3ccccc3Sc3ccc(C(=O)N4CCC5(CC4)OCCO5)cc32)cc1	0.0%	?	nt	?	18.4µM*	-31.0%
Cc1ccccc1N1C(=O)NC(=O)/C(=C\c2cc(Br)c(N3CCOCC3)o2)C1=O	-0.6%	7.31µM*	-103.1*	19.3%	4.11µM*	19.3%
COc1ccc(CCNC(=O)CCn2c(=O)c3ccccc3n(Cc3ccc(Cl)cc3)c2=O)cc1OC	-0.9%	6.51µM*	nt	12.1%	18.4µM*	15.1%
CCCn1c(C)c(C(=O)c2ccc3ccccc3c2)c2ccccc21	-10.4%[56.1 µM]	nt	nt	nt	nt	nt
C[N+](=O)[O-]	2.5%	nt	nt	nt	nt	nt
CCOc1ccc(S(=O)(=O)N(CC(=O)NCc2ccccc2OC)c2ccccc2)cc1	nt	16.4µM*	nt	-14.8%	14.6µM*	-22.9%
CC(C)CCNC(=O)Cn1c(=O)oc2cc(S(=O)(=O)N3CCc4ccccc43)ccc21	2.5%	?	-1.3	-16.7%	?	-5.4%
C[C@]12CCC3C(CC[C@H]4C[C@H](O)CC[C@]34C)C1CCC2=O (stereo partly specified)	0.0%	?	21.6	-4.1%	0.6%	12.0%
C[C@]12CC[C@H](O)C[C@@H]1CC[C@H]1[C@H]3CCC(=O)[C@@]3(C)CC[C@@H]12	nt	18.4µM*	-24.7	-19.2%	?	-53.0%
Cc1ccc(NC(=O)Cn2cc(C(=O)c3ccccc3)c3ccccc32)cc1	1.1%	?	nt	?	-91.6%	-18.0%
Cc1ccc(Sc2ccc(C=C3C(=O)N(C)C(=O)N(C)C3=O)o2)cc1	4.8%	18.4µM*	-12.1	7.9%	18.4µM*	-0.5%
COC(=O)C1=C(c2ccc(F)cc2OCc2ccccc2)C[C@@H]2CC[C@H]1N2C(=O)NCc1ccco1	2.9%	?	1.2	1.6%	?	-16.6%
CC[C@@]1(O)C(=O)OCc2c1cc1n(c2=O)-c2cc3ccccc3nc2C1	4.3%	nt	nt	nt	nt	nt
C[C@]12CC[C@@H]3c4ccc(OC(=O)N(CCCl)CCCl)cc4CC[C@H]3[C@@H]1CC[C@@H]2OP(=O)(O)O	nt	-3.4%	nt	nt	3.2%	nt
O=c1[nH]c2ccccc2n1C1CCN(C(c2cc3ccccc3o2)c2nnnn2Cc2ccccc2)CC1 (stereo unspecified)	nt	9.2µM*	?	?	10.3µM*	6.0%
SMILES	TDP1 block	DT40 TDP1 no CPT	IL-1B inflam inh	TGFb SMAD3 inh	TDP1 cell CPT	HepG2 tox
Oc1cc[c]([Hg][Cl])cc1	nt	0.266µM*	nt	nt	0.299µM*	nt
O=c1c2ccccc2cnn1Cc1n[nH]c(=S)n1C1CC2CCC1C2 (stereo unspecified)	nt	18.4µM*	3.7	-22.4%	?	0.2%
O=C(CCC1CCN(Cc2ccccc2)CC1)c1ccc2c(c1)NCCCC2	nt	11.9µM*	nt	nt	?	nt
COC(=O)C1=C(c2cc3ccccc3o2)C[C@@H]2CC[C@H]1N2C(=O)NCc1cccc2ccccc12	nt	16.4µM*	-15.5	-17.3%	?	-16.9%
Nc1ccc(-c2ccc(N)c(Cl)c2)cc1Cl	14.4%	nt	nt	nt	nt	nt
c1ccc(/N=C2\N=C(Nc3ccccn3)c3ccccc32)nc1	nt	0.146µM*	51.1	?	0.206µM*	-34.6%
CN(C)c1ccc(-[n+]2c(-c3ccccc3)cc(-c3ccccc3)cc2-c2ccccc2)cc1	2.7%	0.411µM*	-92.4*	3.98µM*	0.326µM*	-36.4%

Compound activity (PubChem BioAssay)
